IMPase Li inh = cell-permeable IMPase inhibitors with lithium potentiation | CHO-M1 cells, IP1 TR-FRET (IP-One), carbachol + lithium | Potency, µM (titrated, usually from 59.4 µM), without a hit: top-dose activity, negative = IMPase inhibition, most hits filed as inhibitors | hit rate 0.35% among 210,000;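 also: IP1 builds up when IMPase is blocked and the TR-FRET signal falls; plate controls were basal vehicle for no effect and high inhibitor control for full effect; nearly all actives have a fitted effect of over 50% in size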
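CHO cells stably expressing M1 receptor (2000/well) were cultured 16–30 h, then exposed to compounds with a small lithium addition for 30 min at 37C. IP1 was measured by TR-FRET competition; AC50 from Hill fits.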
NPSR antag = neuropeptide S receptor (human) antagonism, cAMP. Q6W5P4. CHO-NPSR cells, cAMP TR-FRET, antagonist mode. Potency, µM (doses to about 38.3 µM), for the others: at the top dose activity change, negative = inhibition, actives largely listed as inhibitors. hit rate 1% among 220,000. AID 1461; also: % is scaled to controls: 0 for no effect and ±100 for the full control effect; nearly all actives have a fitted effect of over 50% in size
Target sequence (Q6W5P4 whole entry, looked up): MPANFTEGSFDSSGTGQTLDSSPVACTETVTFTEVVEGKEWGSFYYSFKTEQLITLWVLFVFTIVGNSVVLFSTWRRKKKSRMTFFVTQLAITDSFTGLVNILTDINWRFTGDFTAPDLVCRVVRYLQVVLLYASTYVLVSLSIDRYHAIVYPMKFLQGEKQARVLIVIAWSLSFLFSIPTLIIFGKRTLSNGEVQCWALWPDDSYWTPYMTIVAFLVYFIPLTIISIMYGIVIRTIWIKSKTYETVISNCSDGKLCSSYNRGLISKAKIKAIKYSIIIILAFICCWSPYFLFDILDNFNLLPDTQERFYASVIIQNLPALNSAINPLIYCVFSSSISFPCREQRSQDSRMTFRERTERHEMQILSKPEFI
HttQ103 aggreg = inhibitors of mutant huntingtin aggregate formation in PC12 cells; AID 1688; Potency, µM (highest dose often 46.1 µM), without a hit: top-dose activity change, negative = inhibition, hits mostly inhibitors; hit rate 1.1% among 220,000; PC12 HttQ103-GFP aggregates, Acumen cytometry, 40 h; also: % is scaled to controls: 0 for no effect and ±100 for the full control effect; nearly all actives have a fitted effect of over 60% in size
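Multiplexed with ATP-based cell death, this channel scores GFP aggregates in PC12 cells expressing inducible HTTex1-Q103-GFP. Induction used 100 nM tebufenozide; compounds were tested in concentration series.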
ERK EGF inh = inhibitors of EGF-stimulated ERK signaling pathway; HEK293-V1b, EGF-stimulated phospho-ERK AlphaScreen; Potency, µM (titrated, usually from 11.5 µM), for inactives: top-dose activity change, negative = inhibition, actives largely listed as inhibitors; hit rate 0.41% among 130,000; AID 1454;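 also: plate controls were stimulated vehicle wells for no effect and unstimulated vehicle basal for full effect; nearly all actives have a fitted effect of over 55% in size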
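V1b-HEK293, 1% FBS o/n; cpd 30 min 37C; EGF 25 nM final, 5 min; lyse 10 min; AlphaScreen beads 5 h RT. Normalized DMSO basal vs EGF max; Hill AC50.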
HTT cytoprotect = protects HTT-Q103 PC12 cells, measured by ATP. AID 1471. Potency, µM (series often up to 56.4 µM), inactives show cytoprotection (ATP increase), actives largely listed as activators. PC12 HTT-Q103 induced, cytoprotection, ATP luminescence, 40 h. hit rate 0.14% among 230,000; also: % of control where 0% means no effect; nearly all actives have a fitted effect of over 45% in size
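Compounds added alongside 100 nM tebufenozide, which induces toxic Q103 huntingtin exon 1-GFP in stable PC12 cells; surviving cells quantified by luminescent ATP measurement. Medium: phenol red-free DMEM, 5% equine and 5% calf serum.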
* hit, by the source's call; ? = inconclusive; nt = no result shown; [ ] = another dose, or the depositor's remark. Compounds with a hit are over-represented: about 1.9% of the library has one in this group of screens. Calls follow the shape of the dose curve; as a rule, active = well fitted curve in the direction sought with a large enough effect; inconclusive = small, poorly fitted or top-dose-only effect, or another doubt; inactive = no such curve, though single readings can be large; an effect the other way counts as inactive or inconclusive. Potency is read from the fitted curve at half-maximal effect.

SMILES	IMPase Li inh	NPSR antag	HttQ103 aggreg	ERK EGF inh	HTT cytoprotect
COc1ccc(Br)cc1C(=O)Nc1ccc(C(=O)NCC(C)C)cc1	8%	28%	-5%[9.22 µM]	10%	-15%[10 µM]
CCCCCCNC(=O)N[C@H](C(=O)NCCC[C@H]1CN2C(=NC[C@H]2C)N1CCC(c1ccccc1)c1ccccc1)C(C)O (some centres undefined)	nt	10µM*	-32%[9.22 µM]	9%[57.5 µM]	-9%[10 µM]
Cc1ccc(-c2cc(C(=O)Nc3ccc(S(=O)(=O)Nc4cc(C)on4)cc3)c3ccccc3n2)c(C)c1	7%[38.3 µM]	10µM*	5%	nt	-1%
Cc1ccc(/C=[N+](\[O-])c2ccc(N(C)C)cc2)c2nsnc12	107%	?	11µM*	-1%	-162%
Oc1c(N=NC(=S)Nc2ccccc2F)c2ccccc2n1Cc1ccccc1Cl	-4%	3%	-29%	14µM*	-6%
COc1cccc(CS(=O)(=O)c2nnnn2-c2ccccc2)c1	16%	nt	nt	20%	?
Cc1ccc(CN2CCN(CC3CC4C=CC3C4)CC2)cc1 (centres undefined)	12%[38.3 µM]	-10%[46.1 µM]	3.2µM*	nt	-8%
O=C(CSc1c(Cl)cccc1Cl)N1CCC(c2nc3ccccc3s2)CC1	10%[38.3 µM]	-21%[46.1 µM]	11µM*	nt	-53%
N#CCCn1c(=O)c(-c2ccc(F)cc2)nc2cnc(Oc3cccc(Cl)c3)nc21	8.9µM*	nt	nt	-5%	3.2µM*
CC(=O)N(C)C1=C(N2CCOCC2)C(=O)c2ccccc2C1=O	21%[38.3 µM]	8%[46.1 µM]	25µM*	nt	-122%
Cc1ccc(C(=O)/C=C\C(=O)c2ccc(C)cc2)cc1	12%	?	?	11%	7%[10 µM]
Cn1c2c(c(=O)n(C)c1=O)[C@@]1(C(=O)Nc3ccccc31)C(C#N)=C(N)O2	nt	-3%[46.1 µM]	13µM*	nt	3%[10 µM]
N#C/C(=C/c1ccc([N+](=O)[O-])cc1)C(N)=O	-1%	9%	19%	-2%	-7%
N#Cc1sc2nc(-c3cccs3)cc(-c3ccccc3)c2c1N	10µM*	-9%[46.1 µM]	21%	nt	-27%
Cc1ccc(C(C(=O)NC2CCCC2)N(C(=O)Cc2cccs2)c2ccc(C)c(C)c2)o1 (centres undefined)	36%[38.3 µM]	?	20µM*	nt	0%[10 µM]
COc1cccc(-c2nnc(SC(C(=O)c3c[nH]c4ccccc34)c3ccccc3)n2C)c1 (centres undefined)	4%	-40%	?	3%	nt
CC(C)c1ccc(/C=C(\c2nc3ccccc3[nH]2)S(=O)(=O)c2ccccc2)cc1	22%	?	5%	-3%	5%[1.9 µM]
CC1CC[C@@]2(OC1)OC1CC3C4CC[C@H]5CC(O)CC[C@@]5(C)C4CC[C@]3(C)C1C2C (some centres undefined)	7%	nt	nt	16%	nt
COc1ccccc1-c1nnc(SC(C(=O)c2c[nH]c3ccccc23)c2ccccc2)n1C (centres undefined)	nt	?	2.8µM*	nt	4.5µM*
Cc1cc2nc(SCC(=O)Nc3nonc3C)c3c(c2cc1C)CCCC3	6.3µM*	7.9µM*	17%	nt	3%
O=C1c2c(O)cc(O)cc2O[C@@H](c2ccc(O)c(O)c2)[C@H]1O	nt	nt	nt	nt	-8%[1.9 µM]
C=CS(=O)(=O)c1ccc(Oc2ccc(S(=O)(=O)C=C)cc2)cc1	19%	-39%	nt	13µM*	11%[10 µM]
COc1ccc(-c2nnc(SCC(=O)N3CCN(c4ccccc4)CC3)o2)cc1OC	-12%	-13%	-3%	1%	-3%
N#Cc1ccccc1OC[C@H](O)CNCCNC(=O)Nc1ccccc1	4%	nt	nt	0%	32µM*
C=C1C(N)CC2CC1C2(C)C (centres undefined)	18%	nt	nt	19%	nt
SMILES	IMPase Li inh	NPSR antag	HttQ103 aggreg	ERK EGF inh	HTT cytoprotect
C/C(=N\N1C(=O)c2ccccc2NC1c1ccccc1)c1ccccc1O (centres undefined)	14%	-49%	nt	4%	nt
O=C1CC(SC(=Nc2ccccc2)Nc2ccccc2)C(=O)N1c1ccc(Cl)c(Cl)c1 (centres undefined)	5%	-56%	27%	6%	nt
Cc1ccc2cc(CCNC(=O)C(C)C)c(=O)[nH]c2c1C	7%	19%	-11%	-2%	-17%
C=CCn1c(SCC(=O)NCc2ccco2)nc2sc3c(c2c1=O)CCCC3	3%[38.3 µM]	-3%[46.1 µM]	12%	nt	-9%
CC(C)OC(=O)C(C)Nc1n[nH]c(=S)[nH]c1=O (centres undefined)	?	-57%	nt	0%	nt
COc1cccc([C@@H]2Oc3ccc(Br)cc3C[C@H]2OC(=O)NS(=O)(=O)c2ccc(C)cc2)c1	6%	nt	nt	-5%	?
O=C1ON=C(c2ccccc2)/C1=C/c1ccc(-c2ccccc2[N+](=O)[O-])o1	11%	7.9µM*	-15%	?	nt

Source: PubChem BioAssay (National Center for Advancing Translational Sciences (NCATS))
